Reference: paper PMC10726135, “HNF4α isoforms regulate the circadian balance between carbohydrate and lipid metabolism in the liver”
Whole data set: some 18,000 sequences, median “log2 normalized intensity” near 0.36, cut for the highest 2% near 7.3. The list comes from a sample in which the highest values are over-represented; it also holds similar and randomly drawn sequences.

Target: T1, HNF4alpha8 (COS-7 nuclear extract) (Homo sapiens, UniProt P41235-5 1-452)
T1 sequence: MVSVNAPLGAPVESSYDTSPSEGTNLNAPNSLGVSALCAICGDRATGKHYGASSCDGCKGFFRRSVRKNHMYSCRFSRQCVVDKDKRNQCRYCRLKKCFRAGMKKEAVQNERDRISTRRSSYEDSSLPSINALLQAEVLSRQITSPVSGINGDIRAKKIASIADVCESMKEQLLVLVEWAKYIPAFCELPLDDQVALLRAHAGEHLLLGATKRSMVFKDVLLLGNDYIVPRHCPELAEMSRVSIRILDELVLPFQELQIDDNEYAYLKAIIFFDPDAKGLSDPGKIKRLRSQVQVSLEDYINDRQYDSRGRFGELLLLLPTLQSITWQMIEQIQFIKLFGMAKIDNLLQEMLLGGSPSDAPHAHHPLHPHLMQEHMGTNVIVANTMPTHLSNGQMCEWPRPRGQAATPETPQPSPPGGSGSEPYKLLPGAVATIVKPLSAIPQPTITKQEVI
Experiment: protein-binding microarray; COS-7 nuclear extract on double-stranded Agilent 4x180k PBM; binding buffer, salt, pH and temperature not given in the material; high values mean tight binding
Details: chain copies: 2; label: 3' end of strand 1 on the slide; dsDNA, one strand shown
Procedure, shortened: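 COS-7 cells were transiently transfected by CaPO4 with an expression vector for a human HNF4α isoform, and nuclear extracts were prepared from them. The extracts were applied to a custom Agilent SurePrint G3 4x180k array of double-stranded ~60-nt oligonucleotides, with ~44,000 test sequences spotted in quadruplicate. An Agilent G2565CA scanner imaged bound HNF4α at 2-µm resolution. Binding signal is the background-corrected, normalized gProcessedSignal from Agilent software.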

| Sequence | binding signal [log2 normalized intensity] |
| --- | --- |
| GGGTTTGTTTTTTGCCCTTTGTACCCACACGCCTAGGGAGATTAGAGTATCGGTCGA | 8.41 |
| TACTTTGCTTCCAAGTTATGCAGACCTTTGGCCTAGGGAGATTAGAGTATCGGTCGA | 2.66 |
| CACAGTGTAGAAGGCAAGGGTCAAGATGTCGCCTAGGGAGATTAGAGTATCGGTCGA | 2.31 |
| TGCGTGTTATCTATGGAACATGGACTTTGAGCCTAGGGAGATTAGAGTATCGGTCGA | 9.28 |
| TGCTAAGTGCCATGTAATCAAACTGAACTTGCCTAGGGAGATTAGAGTATCGGTCGA | 2.1 |
| AGGTGAATGTACAAAGGTCAACGGCACAAGGCCTAGGGAGATTAGAGTATCGGTCGA | 5.02 |
| GACCTTTGACCTTTATACCTGTACGTTACTGCCTAGGGAGATTAGAGTATCGGTCGA | 7.64 |
| CCATGGTAAGAACTACAGTTGACCTTTGAAGCCTAGGGAGATTAGAGTATCGGTCGA | 8.15 |
| GGGAAGCAGTGAGGGTGGGTTCAAAGGTCAGCCTAGGGAGATTAGAGTATCGGTCGA | 8.86 |
| TTCTGCCCCTTGCTCCTGCTTGCTGGCTTTGCCTAGGGAGATTAGAGTATCGGTCGA | 1.35 |
| TGTATACTTATGTAGAAAGATATCTCTGTGGCCTAGGGAGATTAGAGTATCGGTCGA | 1.3 |
| GGTCTGTTTGTGAAACAGTGGGCAATATGAGCCTAGGGAGATTAGAGTATCGGTCGA | 1.18 |
| TATGACCTTTGCTTTTCAAGATTTTACCTAGCCTAGGGAGATTAGAGTATCGGTCGA | 2.72 |
| TTAAGATTTGACCCTTGGCCAGGTGCAGTGGCCTAGGGAGATTAGAGTATCGGTCGA | 5.41 |
| GGACTTCGAATGGTATGCTAGAGTACTTGGGCCTAGGGAGATTAGAGTATCGGTCGA | 1.51 |
| TGCACTTTGACCGCTCATTTGATCCTCACAGCCTAGGGAGATTAGAGTATCGGTCGA | 4.61 |
| TTGGACTTTGGTCATCCTTTACTTTCCCAAGCCTAGGGAGATTAGAGTATCGGTCGA | 6.14 |
| TTGAACCTTGGGTCTGTAATCTCACAACTCGCCTAGGGAGATTAGAGTATCGGTCGA | 1.98 |
| TTTTCAACATATACTTTGAACTTGTTTTTTGCCTAGGGAGATTAGAGTATCGGTCGA | 2.56 |
| TAGCTTTAGCCGGACTTTGTCCTTTGATTTGCCTAGGGAGATTAGAGTATCGGTCGA | 7.5 |
| TTTTTGAGATGGAATCTTGCCCTGTCGCCCGCCTAGGGAGATTAGAGTATCGGTCGA | 3.19 |
| GACCTTCAGATGCAGTCCAGAAGGTCAGGAGCCTAGGGAGATTAGAGTATCGGTCGA | 4.19 |

| Sequence | binding signal [log2 normalized intensity] |
| --- | --- |
| GTGCACTTTGACCCTGCTGTAGTGTGTAAGGCCTAGGGAGATTAGAGTATCGGTCGA | 5.69 |
| TCTCGGTCAAACCTTTGACCCTTTATAATCGCCTAGGGAGATTAGAGTATCGGTCGA | 6.91 |
| TTTTCCTTGGCTGTGCTGCCCTTTGCCCTTGCCTAGGGAGATTAGAGTATCGGTCGA | 8.52 |
| GTCTTATCTACCTGGCTTGTTTGCAAAGCAGCCTAGGGAGATTAGAGTATCGGTCGA | 0.749 |
| AATCATGGGCCCACAGATGATCAAAGGTCAGCCTAGGGAGATTAGAGTATCGGTCGA | 7.91 |
| CCTCCAGGCCCCAGCCACGCCCTCTAACCCGCCTAGGGAGATTAGAGTATCGGTCGA | 3.33 |
| CTTAGCAGTGGGAGACAGGCATTAACCCTTGCCTAGGGAGATTAGAGTATCGGTCGA | 1.74 |
| TACATTGAACTTTGAACACCTCTTCTTTCTGCCTAGGGAGATTAGAGTATCGGTCGA | 5.51 |
| TATTTAGACTCAGCATGTCTTCTGACCTTTGCCTAGGGAGATTAGAGTATCGGTCGA | 7.33 |
| CCCAAGATGGATTGGGTCCACACATTCCTAGCCTAGGGAGATTAGAGTATCGGTCGA | 0.829 |
| TTTGTCTGTGTAGACTCATCTGGTGTCATTGCCTAGGGAGATTAGAGTATCGGTCGA | 1.95 |
| ACCGGCAGAGAGAAGCCACTGCGACCTTTGGCCTAGGGAGATTAGAGTATCGGTCGA | 5.59 |
| TCTAAGACATAACACAGGTGACCTTTGCTCGCCTAGGGAGATTAGAGTATCGGTCGA | 8.96 |
| TACCCCTGTGGTTGACCTTTAGTCTCTAGCGCCTAGGGAGATTAGAGTATCGGTCGA | 7.47 |
| TTTCTCTTTTGACCTTTGGACTTTCACATTGCCTAGGGAGATTAGAGTATCGGTCGA | 11 |
| CCTGAGGTGTGAGAGGGCAAAGGTCACAGCGCCTAGGGAGATTAGAGTATCGGTCGA | 8.73 |
| CCTTTGGACTGTCCTTTGCTAGATTCTTTCGCCTAGGGAGATTAGAGTATCGGTCGA | 2.13 |
| CACTTACAAGTGTACAAAGGTCACTTCTGTGCCTAGGGAGATTAGAGTATCGGTCGA | 7.03 |
| CTCCTGTTTGTATTCCTTGTCCTTGACCCTGCCTAGGGAGATTAGAGTATCGGTCGA | 4.96 |
| GCCAGAACTGAGCCCTGGTTTATCTGTTGTGCCTAGGGAGATTAGAGTATCGGTCGA | 0.861 |
| ACTACATTTCCAAGACCTCTTTGCGGATAGGCCTAGGGAGATTAGAGTATCGGTCGA | -0.337 |
| CCAGTGAGACCCATTTTGGACTTTGACCTCGCCTAGGGAGATTAGAGTATCGGTCGA | 11.8 |

| Sequence | binding signal [log2 normalized intensity] |
| --- | --- |
| TATATTCAACCCCCACTTCCTGACTTGGCCGCCTAGGGAGATTAGAGTATCGGTCGA | 3.85 |
| ACCCTCTCTGGATGCAGGTCGCCGGGAAAAGCCTAGGGAGATTAGAGTATCGGTCGA | 0.74 |
| TAAGATTCTGGTCAAAGGTCAATGAAGCTCGCCTAGGGAGATTAGAGTATCGGTCGA | 6.64 |
| CCCTGCAATTTGATTTGTATGATCTTGGGTGCCTAGGGAGATTAGAGTATCGGTCGA | 1.73 |
| GTAAGCACAAAGTACAGCTTTTTGTTTGTGGCCTAGGGAGATTAGAGTATCGGTCGA | 2.02 |
| AAAGCCTAGGCTCCAGGGCACTGCCCTTTGGCCTAGGGAGATTAGAGTATCGGTCGA | 3.51 |
| CTGAATCTCCCAGTGCTTTGATCTTCAACTGCCTAGGGAGATTAGAGTATCGGTCGA | 0.419 |
| TTATCAGGACTTTGTGATTACATTGAGTCCGCCTAGGGAGATTAGAGTATCGGTCGA | 1.97 |
| AGTGTGTAAGTATGCTCACTGACCTCTGCCGCCTAGGGAGATTAGAGTATCGGTCGA | 3.94 |
| ATGTGGTCAAAACTTTGTTTGAGTTCCAAAGCCTAGGGAGATTAGAGTATCGGTCGA | 1.01 |
| CCTTGCCACCCACACTGCAGCAAAACTTTAGCCTAGGGAGATTAGAGTATCGGTCGA | -0.731 |
| AACTACAGTTGACCTTTGAACACCACAAGTGCCTAGGGAGATTAGAGTATCGGTCGA | 8.13 |
| GGTGAACTTTGAGACTATCCTTGGACCGCAGCCTAGGGAGATTAGAGTATCGGTCGA | 3.32 |
| GAACATGGACTTTGAACCTCTCTTCTTTTTGCCTAGGGAGATTAGAGTATCGGTCGA | 7.93 |
| ATCCCGTGGACTTTGCCTGCCCATCCCGTGGCCTAGGGAGATTAGAGTATCGGTCGA | 4.23 |
| TTATCTTGGTGCCTGCAGAGCCTCCCCATTGCCTAGGGAGATTAGAGTATCGGTCGA | 2.69 |
| TTTTAATTAGAACTGTAATTGAGTAACCAGGCCTAGGGAGATTAGAGTATCGGTCGA | 0.406 |
| AAGAGCTGAGGAAGTGCTGACCTTTGGTCTGCCTAGGGAGATTAGAGTATCGGTCGA | 7.88 |
| ATGACCTCTTTTAGTAACTGACTTTAACTTGCCTAGGGAGATTAGAGTATCGGTCGA | 1.03 |
| GAGACAGCTCCACAGCTGGACTTTGGCTGCGCCTAGGGAGATTAGAGTATCGGTCGA | 6.17 |
| CTGGATGACCTTTGTCCTGGCACAACTGGAGCCTAGGGAGATTAGAGTATCGGTCGA | 6.78 |
| CCTTTGCACCAGAGATAATATGCTTACTTAGCCTAGGGAGATTAGAGTATCGGTCGA | 0.614 |

| Sequence | binding signal [log2 normalized intensity] |
| --- | --- |
| TAGGTACTATTATTAGAGTCCCTTTTTTAGGCCTAGGGAGATTAGAGTATCGGTCGA | 0.509 |
| AGCCCCAACCCACTGTTGCCCCTTCCAAAGGCCTAGGGAGATTAGAGTATCGGTCGA | 4.73 |
| AAAATACCTGGAAGTATTTATTGAGCACACGCCTAGGGAGATTAGAGTATCGGTCGA | -0.121 |
| TCCTCTCTCCCACAAGGGCAGCCCTGTTTAGCCTAGGGAGATTAGAGTATCGGTCGA | -0.515 |
| GACTATTTTATTTTCCCCCTTTGAAGTCTGGCCTAGGGAGATTAGAGTATCGGTCGA | 3.2 |
| ATAAGGGGCAGCAAACCTACCTGAACTTTGGCCTAGGGAGATTAGAGTATCGGTCGA | 3.58 |
| AGCTGGACTTTGAACTTCATGTGTGGTGCAGCCTAGGGAGATTAGAGTATCGGTCGA | 6.95 |
| TTTGCCATTTGGAGAGAGTTTGGCCCCAGTGCCTAGGGAGATTAGAGTATCGGTCGA | 2.83 |
| ATGTGCCCTTTGTACCTGGGGCAAACATCAGCCTAGGGAGATTAGAGTATCGGTCGA | 5.3 |
| AGTCTGCTCAAGTCTTTTAGAATGTGGATGGCCTAGGGAGATTAGAGTATCGGTCGA | 1.71 |
| GGGGAGGTGGGAAAAGAAATGTAGTGACAGGCCTAGGGAGATTAGAGTATCGGTCGA | -0.392 |
| ATGAGATACCCATTCACATGACCTTTGTCCGCCTAGGGAGATTAGAGTATCGGTCGA | 8.96 |
| TTATCTTGATGGTTAAAGTCCAATCTTCTGGCCTAGGGAGATTAGAGTATCGGTCGA | 4.82 |
| AAGTCCAAAGTTCTTGGCCAGGCATGGAGAGCCTAGGGAGATTAGAGTATCGGTCGA | 2.75 |
| TTAATACTTTGGAACTCAGTTAATGTACAGGCCTAGGGAGATTAGAGTATCGGTCGA | 1.59 |
| AGATTCTGCAAACCTATTAATATATTCATAGCCTAGGGAGATTAGAGTATCGGTCGA | -0.929 |
| CCCTGACCAAGGGTCATGCTGGTCTCCTTGGCCTAGGGAGATTAGAGTATCGGTCGA | 2.46 |
| TGTGATGTGAAGAGTGTGGACTTTCACCTCGCCTAGGGAGATTAGAGTATCGGTCGA | 8.92 |
| ATGGGACCTTTGCCCTTCTTGTTAACCTCCGCCTAGGGAGATTAGAGTATCGGTCGA | 4.54 |
